From PubChem BioAssay
TDP1 cell CPT: growth inhibition of DT40 Tdp1-/-;hTDP1 cells with camptothecin (screen for TDP1 inhibitors); hit rate 12% among 420,000; AID 686979; Potency, µM (series often up to 46.2 µM), for inactives: top-dose activity change, negative = growth inhibition, most hits filed as inhibitors; chicken DT40 Tdp1-/-;hTDP1 cells + 20 nM CPT, ATP luminescence, 48 h; note: % is set by controls: 0 for no effect and ±100 for the full control effect; nearly all actives have a fitted effect of over 55% in size
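Chicken DT40 Tdp1-/- cells stably complemented with human TDP1 were seeded at 400 cells/well in medium containing 20 nM camptothecin, exposed to pin-transferred compounds, and grown at 37 °C for at least 48 hr. Viability was read as ATP luminescence.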
HepG2 viability: HepG2 cytotoxicity, counter-screen for TGF-b inhibitors; AID 588856; Potency, µM (highest dose often 46.1 µM), without a hit: at the highest dose activity change, negative = cytotoxicity, usual class: cytotoxic; HepG2 CAGA-GFP viability, ATP luminescence, 18 h; hit rate 0.76% among 410,000
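CellTiter-Glo luminescence gave cytotoxicity after 18 hours at 37 degrees C. The cells were HepG2 CAGA-GFP in 1% FBS DMEM, stimulated with 500 pg/mL TGF-beta after compound addition. %Activity was normalised to no-cell wells (complete cell-killing) and DMSO (no toxicity), and curves were fitted and classified.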
ATXN viability: cell viability loss in ATXN counter-screen; AID 651635; Potency, µM (doses to about 56.7 µM), hits mostly cytotoxic; hit rate 0.49% among 400,000; S2 cells (HEK-293 line with an ATXN2-luciferase reporter) viability, CellTiter-Fluor protease fluorescence, 24 h; note: nearly all actives have a fitted effect of over 40% in size
DT40 TDP1 no CPT: qHTS for Inhibitors of human tyrosyl-DNA phosphodiesterase 1 (TDP1): qHTS in cells in absence of CPT; DT40 Tdp1-/- hTDP1 cells, no CPT, ATP luminescence, 48 h; Potency, µM (top dose mostly 46.2 µM), inactives show top-dose activity change, negative = growth inhibition, most hits filed as inhibitors; hit rate 15% among 420,000; AID 686978, 2013; note: % is set by controls: 0 for no effect and ±100 for the full control effect; nearly all actives have a fitted effect of over 55% in size
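Chicken DT40 Tdp1-/- cells complemented with human TDP1, screened without camptothecin (DMSO vehicle only), 400 cells/well. Compounds pin-transferred, cells incubated at 37 °C for at least 48 hr. Growth read as ATP-dependent luminescence (CellTiter-Glo, 30 min at RT).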
TGFb SMAD3 inh: inhibitors of TGF-b signaling; hit rate 1.2% among 410,000; AID 588855; HepG2 CAGA-GFP TGF-b/SMAD3 reporter, GFP fluorescence, 18 h; TGF-beta stimulated, 500 pg/mL final; Potency, µM (series often up to 46.1 µM), for the others: at the top dose activity, negative = inhibition, most hits filed as inhibitors; note: % is set by controls: 0 for no effect and ±100 for the full control effect; nearly all actives have a fitted effect of over 65% in size
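HEPG2 CAGA-GFP reporter cells (1000/well, DMEM with 1% FBS) received compounds, then recombinant TGF-beta at 500 pg/mL final for 18 hours at 37 degrees C. Per-cell GFP summed per well was normalised to unstimulated and stimulated DMSO controls before curve fitting.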
ATXN2 expr inh: reduces ATXN2 reporter expression in HEK-293 cells; AID 1745845; Potency, µM (highest dose often 57 µM), without a hit: top-dose activity change, negative = inhibition, most hits filed as inhibitors; HEK-293 ATXN2-luciferase reporter, luminescence, 24 h; hit rate 0.72% among 360,000; note: % is set by controls: 0 for no effect and ±100 for the full control effect; nearly all actives have a fitted effect of over 55% in size
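qHTS (up to 57 uM final) was run with 24 h compound exposure of reporter cells at 37 °C. Each well was multiplexed: SteadyGlo luminescence measured ATXN2-luciferase expression after a fluorogenic Gly-Phe-AFC viability readout (25 uM final).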
Starred values were filed as active, the others as inactive; i = inactive; ? = inconclusive; / = no result shown; [ ] = another dose, or the depositor's remark. Compounds with a hit are over-represented: about 17% of the library has one in this group of screens. Calls come from the whole dose curve; as a rule, active = well fitted curve in the direction sought with a large enough effect; inconclusive = small, poorly fitted or top-dose-only effect, or another doubt; inactive = no such curve, though single readings can be large; an effect the other way counts as inactive or inconclusive. Potency is the fitted concentration of half-maximal effect.

SMILES	TDP1 cell CPT	HepG2 viability	ATXN viability	DT40 TDP1 no CPT	TGFb SMAD3 inh	ATXN2 expr inh
Cc1cccc(NC(=O)C2CCCN2C(=O)Oc2ccccc2)c1 (configuration not stated)	5%	1%	i	12%	?	-5%
CCCCCn1c(=O)c(C(=O)Nc2nc(CC(=O)OCC)cs2)c(O)c2ccccc21	4.1µM*	10%	?	4.6µM*	1%	?
CSCCC(c1nnnn1-c1c(C)cccc1C)N1CCC2(CC1)C(=O)NCN2c1ccccc1 (configuration not stated)	23µM*	-43%	?	?	11µM*	?
COc1ccc(-c2c(C)c3cc(OC(=O)N4CCOCC4)ccc3oc2=O)cc1	-5%	-26%	/	?	-4%	/
COc1cc2nc(N(C)C)c(CNCCc3c[nH]c4ccccc34)cc2c(OC)c1OC	6%[9.04 µM]	/	i	-18%	/	/
CN1CC(CO)=C[C@H]2c3cccc4[nH]cc(c34)C[C@H]21	9%	/	/	-1%	/	/
O=C1NCN(c2ccccc2)C12CCN(C(c1cccc3ccccc13)c1nnnn1C1CCCC1)CC2 (configuration not stated)	?	-14%	?	16µM*	?	-35%
C[n+]1c2cc(N)ccc2cc2ccc(N)cc21	3.7µM*	-28%	/	2.9µM*	-100%	3.2µM*
Cc1ccc(S(=O)(=O)N2CCCCC2)cc1NC(=O)Nc1ccc(Cl)cc1Cl	2.6µM*	-8%	i	?	?	/
CCOC(=O)C1(CCOc2ccccc2)CCN(Cc2ccccc2OC)CC1	16µM*	-51%	i	15µM*	?	?
CCOc1ccc2nc(NC(=O)c3cccn(Cc4ccc(C)cc4)c3=O)sc2c1	-9%	-20%	i	-11%	-47%	6%
CCCCCCCCCC(=O)O[C@H]1CC[C@H]2[C@@H]3CCC4=CC(=O)CC[C@]4(C)[C@H]3CC[C@]12C	4%	/	/	0%	/	/
C[C@H]1COC2=C1C(=O)C(=O)c1c2ccc2c1CCCC2(C)C	5.2µM*	10µM*	?	5.2µM*	4.5µM*	3%
CC1(C(=O)O)CCC2(C)CCC3(C)C(=CC(=O)C4C5(C)CCC(=O)C(C)(C)C5CCC43C)C2C1 (configuration not stated)	-14%	-50%	i	-16%	-9%	/
O=C(O)CNCP(=O)(O)O	-4%	/	/	3%	/	/
[Cl][In]([Cl])[Cl]	?	2%	i	-9%[92.5 µM]	4%	6%[116 µM]
O=[N+]([O-])c1ccc(N2CCOCC2)c2ccncc12	-28%	4%	i	?	4%	-2%
CCc1ccc(N2C(=O)NC(=O)/C(=C\c3cc(C)n(-c4cc(C(=O)O)cc(C(=O)O)c4)c3C)C2=O)cc1	1%	-4%	i	-18%	-2%	6%
c1cc2c(cc1N1CCCCC1)C1CC2CCN1 (configuration not stated)	?	-3%	i	-28%	3%	4%
COc1ccccc1CNC(=O)C(NS(=O)(=O)c1ccc2c(c1)oc(=O)n2C)C(C)C (configuration not stated)	-2%	39%	i	-28%	36%	2%
CC(C)CNC(=O)c1c(N)n(Cc2ccco2)c2nc3ccccc3nc12	?	-87%	/	?	22µM*	?
CCOc1ccc(CCNC(=O)c2cnc3sc(N4CCCC4)nn3c2=O)cc1	6.5µM*	-8%	/	2.3µM*	?	/
Cc1cc(C=O)c(C)n1C(C)C	7%	5%	i	-18%	-2%	-20%
O=C(OCc1cc(=O)n2nc(C3CC3)sc2n1)c1ccc(NC(=O)c2ccccc2Cl)cc1	?	3%	i	7.3µM*	12%	136%
COc1cccc(C(c2nnnn2C2CCCCC2)N2CCC3(CC2)C(=O)NCN3c2ccccc2)c1OC (configuration not stated)	?	-3%	?	?	22µM*	?
SMILES	TDP1 cell CPT	HepG2 viability	ATXN viability	DT40 TDP1 no CPT	TGFb SMAD3 inh	ATXN2 expr inh
O=C1NC(=O)C2(Cc3ccccc3N3CCCC32)C(=O)N1c1ccccc1 (configuration not stated)	0%	-14%	i	-11%	-1%	-5%
C[n+]1c2cc(N)ccc2cc2ccc(N)cc21 (tested in a mixture with another compound)	2.1µM*	/	/	1.8µM*	/	3.2µM*
O=[N+]([O-])c1ccc(O)c([N+](=O)[O-])c1	?	10%	i	?	26%	6%
O=C(CCS(=O)(=O)c1ccccc1)Nc1nnc(-c2ccco2)o1	?	-4%	i	?	0%	1%
O=C(Nc1ccon1)c1cccn(Cc2ccccc2)c1=O	-11%	-24%	i	?	-5%	7%
O=C(c1ccco1)c1cn(Cc2ccc(Cl)cc2)c2ccccc12	-113%	1%	?	?	?	10%
COc1ccccc1-n1c(-c2ccccc2)nc2ccccc2c1=O	16µM*	1%	?	?	-12%	-7%
CCOP(=O)(/C(C#N)=C(\C)O)c1ccccc1 (configuration not stated)	-21%	3%	i	?	7%	/
C[N+]1([O-])CCC[C@@H]1c1cccnc1 (some centres not stated)	3%	/	/	-19%	/	/
COC(=O)C1=C(C)NC(COC(N)=O)=C(C(=O)OC(C)C)C1c1cccc(Cl)c1Cl (configuration not stated)	30µM*	/	?	33µM*	/	-29%
CCn1c(O)c(C=NCc2cccs2)c(=O)[nH]c1=O	?	-1%	?	29µM*	-3%	20%
